Reference: PubChem BioAssay AID1619 (SRMLSC, 2009)
Out of some 220,000 compounds screened, about 830 (0.38%) were called active.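 Rule for the calls: active = compound inhibiting the enzyme by more than half at any dose during confirmatory dose-response retesting; inconclusive = strong single-dose inhibitors picked by rank but not retested; inactive = the rest.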 The list is a sample of the results. Results with a measured potency or affinity are listed apart.

biological target: Leucine aminopeptidase (Plasmodium falciparum (isolate 3D7)) (UniProt Q8IL11); test: P. falciparum M17LAP inhibitors, primary screen, biochemical, fluorogenic H-Leu-NHMec substrate, 1536-well (AID 1619); details: recombinant M17LAP, H-Leu-NHMec fluorogenic kinetic assay; at 30 µM; stronger effect = higher value;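 note: plate controls were full reaction with DMSO carrier for no effect and no enzyme background for full effect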
Sequence (Q8IL11 whole entry, looked up): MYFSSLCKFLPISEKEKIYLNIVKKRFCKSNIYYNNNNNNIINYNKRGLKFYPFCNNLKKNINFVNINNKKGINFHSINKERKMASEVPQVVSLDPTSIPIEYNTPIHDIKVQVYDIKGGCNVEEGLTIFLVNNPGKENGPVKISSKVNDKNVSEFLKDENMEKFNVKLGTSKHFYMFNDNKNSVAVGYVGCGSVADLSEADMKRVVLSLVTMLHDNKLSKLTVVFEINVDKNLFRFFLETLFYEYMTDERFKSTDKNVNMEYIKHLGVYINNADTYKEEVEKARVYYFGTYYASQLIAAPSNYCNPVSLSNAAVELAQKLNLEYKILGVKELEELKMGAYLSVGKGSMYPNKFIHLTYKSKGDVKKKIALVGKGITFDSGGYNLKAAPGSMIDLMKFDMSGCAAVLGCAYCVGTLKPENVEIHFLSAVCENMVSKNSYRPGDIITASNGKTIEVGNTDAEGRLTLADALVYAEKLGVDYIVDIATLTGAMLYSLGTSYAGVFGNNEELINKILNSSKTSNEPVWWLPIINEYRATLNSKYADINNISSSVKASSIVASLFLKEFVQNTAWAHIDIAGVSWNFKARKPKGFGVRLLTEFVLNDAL

inhibition, inactive:
Cc1[nH]c2ccccc2c1N=Nc1cc(C(=O)O)cc(C(=O)O)c1 21.5%
Oc1[nH]c2ccccc2c1N=Nc1ccc(F)cc1 26.1%
CC(=O)c1cccc(N=Nc2c(C)[nH]c3ccccc23)c1 -8.29%
Oc1[nH]c2ccccc2c1N=Nc1ccccc1 7.84%
COc1cccc(CNC(=O)CCC2CCCN(Cc3cc4ccccc4o3)C2)c1 (stereo unspecified) -1.88%
O=c1cc(Cc2ccccc2)[nH]c(=S)[nH]1 0.4%
Cc1nnc(SCc2cc(=O)[nH]c(=S)[nH]2)s1 27.4%
O=C(NC1CCS(=O)(=O)C1)c1cn(-c2ccccc2)nc1-c1ccccc1 (stereo unspecified) -4.23%
Cc1cc(C)nc(N2CCCC(C(=O)NC(C)CCc3ccco3)C2)n1 (stereo unspecified) 2.6%
CC(OC(=O)CCCc1nc2ccccc2s1)C(=O)NC(N)=O (stereo unspecified) -1.53%
Cc1ccccc1S(=O)(=O)c1cc(C#N)c(=O)[nH]c1N -8.15%
COc1ccc(N(CC(=O)NCc2ccccc2)S(=O)(=O)c2c(C)noc2C)cc1 -3.73%
CCOc1ccc(NC(=S)NCc2nc3ccccc3[nH]2)cc1 -5.56%
O=C(O)CC1S/C(=N/N=C/c2ccc(-c3ccc(Cl)cc3[N+](=O)[O-])o2)NC1=O (stereo unspecified) 31.2%
Cc1ccc(-c2ccc(/C=N/N3C(=O)C4C5C=CC(CC5)C4C3=O)o2)c([N+](=O)[O-])c1 (stereo unspecified) 5.1%
COc1cc(-c2cc(C(=O)Nc3nc4ccccc4s3)c3ccccc3n2)cc(OC)c1OC 4.34%
c1ccc(CN2c3ccccc3-c3nc4ccccc4n3C2c2ccccn2)cc1 (stereo unspecified) 1.51%
COCCOC(=O)C1=C(C)NC(=O)NC1/C=C/c1ccccc1 (stereo unspecified) 0.26%
Cc1cc(C)c(/C=C(\C#N)S(=O)(=O)c2ccccc2)[nH]1 -7.74%
N#C/C(=C/c1ccc(F)cc1)S(=O)(=O)c1ccccc1 -4.38%
CC1=CC2=NC(=O)/C(=C\c3cccn3CCOc3ccccc3)C(=N)N2O1 8.69%
COc1cccc(OCCn2cccc2/C=C2/C(=N)N3OC(C)=CC3=NC2=O)c1 0.81%
Cc1nn(-c2ccccc2)c(C)c1C(=O)NCc1ccc(F)cc1 -15.7%
FC(F)(F)c1cnc(-c2cnc(-c3cccnc3)nc2)c(Cl)c1 1.19%
c1coc(-c2nc(-c3ccco3)c(-c3ccco3)nc2-c2ccco2)c1 48.1%
c1coc(-c2ncc[nH]2)c1 -2.51%
COc1ccc(/C=N/N2CCN(c3ccncc3S(=O)(=O)N3CCCCC3)CC2)cc1 0%
Cc1cc(C(=O)COC(=O)c2cccnc2Cl)c(C)n1-c1c(C)n(C)n(-c2ccccc2)c1=O 10.5%
CCOc1ncccc1C(=O)OCC(=O)c1cc(C)n(Cc2ccco2)c1C 6.52%
CCCn1c(C)cc(C(=O)COC(=O)c2nccnc2N)c1C 6.47%
Cc1cc(C(=O)OCC(N)=O)c(C)n1-c1ccccc1 3.65%
COc1ccc(Nc2nc(N)nc(CN3CCC(Cc4ccccc4)CC3)n2)cc1 -2.44%
CCOC(=O)CC(=O)CSc1n[nH]c(=O)[nH]c1=O -5.31%
C=CCn1c(SCC(=O)c2ccc(OC)cc2)nnc1-c1cc2cccc(OC)c2o1 3.95%
CCn1c(SCC(=O)O)nnc1-c1ccccc1OC -7.5%
CCn1c(SCC(=O)C(C)(C)C)nnc1-c1ccccc1OC 6.79%
C=CCn1c(SCC(=O)c2ccc(O)c(O)c2)nnc1-c1cccnc1 22.5%
CCC(=O)Nc1ccc(C(=O)NNC(=O)C(c2ccccc2)c2ccccc2)cc1 5.41%
O=C(CNC(=O)c1ccc([N+](=O)[O-])cc1)N/N=C\c1ccc(OC(=O)c2ccccc2)cc1 -2.63%
COc1ccc(S(=O)(=O)NCCc2ccccc2)cc1 -1.2%
Cc1nn(C)cc1/C=N/NC(=O)Cn1cncn1 0.36%
C=CCN1C(=O)CC(C(=O)NC)SC1=Nc1ccc(C(=O)OCC)cc1 (stereo unspecified) 4.4%
CC(=O)Nc1c(C(=O)N2CCN(c3ccccn3)CC2)cnn1-c1ccc(C)cc1 11%
CC1=CC(C)C2C(=O)N(O)C(=O)C2C1 (stereo unspecified) 1.69%
CN(c1ccc(F)cc1)S(=O)(=O)c1ccc(Cl)c(C(=O)OCC(=O)NCc2ccco2)c1 4.4%
COc1ccc(Nc2nc3ccccc3nc2NS(=O)(=O)c2cccs2)cc1 9.26%
NC1=NC(=O)/C(=C\c2ccco2)S1 25.9%
COc1ccc(NS(=O)(=O)c2cccs2)c(OC)c1 -8.72%
COc1ccc(S(=O)(=O)/N=C2/NC(=O)/C(=C\c3ccco3)S2)cc1 22.2%
O=C1CN(C(=O)CCN2CCOCC2)C(c2ccccc2)c2cc(Br)ccc2N1 (stereo unspecified) 8.27%
Cc1cc(/C=C2/C(=O)NN(c3ccccc3)C2=O)c(C)n1-c1ccc(O)cc1 -3.4%
Cc1cc(C=O)c(C)n1-c1ccc(Cl)c(C(=O)O)c1 14.1%
CCCC(C)c1nnc(NC(=O)C(=O)OCC)s1 (stereo unspecified) 2.47%
O=C(NC(=S)NNS(=O)(=O)c1ccc(Cl)cc1)c1cccnc1 20%
O=C(NC(=S)NNS(=O)(=O)c1ccccc1)c1ccc([N+](=O)[O-])cc1 21.4%
O=C(NNS(=O)(=O)c1ccccc1)c1cccnc1 1.34%
O=C(NNC(=S)NC(=O)c1ccccc1[N+](=O)[O-])c1ccccc1[N+](=O)[O-] 51.9%
CCOC(=O)C1C(=O)C=C(Nc2ccccc2F)CC1c1ccccc1 (stereo unspecified) 10.8%
CCOC(=O)C(C(=O)OCC)N(C#N)c1nc(OC)nc(N(C)C)n1 3.46%
O=Cc1cccc(Oc2ncccn2)c1 3.35%
CCOC(=O)N1CCC(Nc2c(NCCCN(CC)CC)c(=O)c2=O)CC1 -6.21%
O=C1CCC(=O)N1c1cccc(OS(=O)(=O)c2ccccc2)c1 10.4%
Cc1cc(C(F)(F)F)n2nc(-c3cnn(C)c3C(F)(F)F)c(Br)c2n1 4.73%
COC(=O)[C@H](Cc1ccccc1)NC(=O)NCc1cccs1 7.7%
NS(=O)(=O)c1ccc(NC(=O)N[C@@H](Cc2ccccc2)C(=O)O)cc1 9.55%
O=C(NCc1ccccc1)N[C@@H](Cc1ccccc1)C(=O)O 27.9%
O=C(Cc1ccccc1)N[C@@H](Cc1ccc(O)cc1)C(=O)O 7.55%
COc1ccccc1Nc1nc2ccc(C)cc2cc1C#N 5.31%
COc1ccc(N2CCN(c3nc4ccccc4n3CC(=O)c3ccccc3)CC2)cc1 12.7%
O=C1CS/C(=C/C(=O)c2cccc(Cl)c2)N1 16%
Cc1ccc(S(=O)(=O)/C=C2\NC(=O)CS2)cc1 34.6%
O=C(O)c1ccc(/C=N/NC(=O)c2cc(-c3cccs3)nc3ccccc23)cc1 -43.1%
CC1CCC(N2CCN(c3ncccn3)CC2)CC1 (stereo unspecified) 1.15%
Cc1ccc(O)c(-c2cc(-c3ccccc3C)[nH]n2)c1 -1.23%
Cc1ccc(-c2cc(-c3ccccc3C)[nH]n2)c(O)c1 9.91%
Cc1ccc(NC(=O)CSC2=C(C#N)C(c3ccco3)C3=C(CC(C)(C)CC3=O)N2)cc1 (stereo unspecified) 1.21%
C=C(C)C(=O)Oc1ccc(N2C(=O)CCC2=O)cc1 15.3%
O=C(CSc1nc2ccccc2c(=O)n1CCCN1CCOCC1)Nc1cccc(S(=O)(=O)N2CCCCCC2)c1 -0.76%
CCOc1ccccc1NC(=O)N1CCN(S(C)(=O)=O)CC1 -3.49%
CCn1cc(CNC(=O)/C=C/c2cnn(C)c2)c(C)n1 -7.7%
O=[N+]([O-])c1cccc(-c2ccn[nH]2)c1 0.95%
Clc1ccc(-c2n[nH]c3c2CCC3)cc1Cl -3.59%
O=c1cc(O)c(-c2ccc(Cl)c(Cl)c2)c(Cl)[nH]1 4.59%
Nc1cc(-c2cccc([N+](=O)[O-])c2)[nH]n1 10.1%
Cc1ccc([N+](=O)[O-])cc1S(=O)(=O)N1CCCCC1C(=O)O (stereo unspecified) 11.7%
COc1cccc(CN2CCN(C(=O)CC(C)C)CC2)c1 -2.21%
O=C1CNC(=O)/C(=C/c2ccco2)N1 6.62%
Cc1cc(/C=N/Nc2ccc([N+](=O)[O-])cn2)c(C)n1-c1ccccc1 9.51%
Cc1ccc(-n2c(C)cc(/C=N/Nc3ccc([N+](=O)[O-])cn3)c2C)cc1 -7.78%
Cc1ccnc2nc(C(=O)NCc3cccs3)nn12 -0.8%
NS(=O)(=O)c1ccc(CCNC(=O)C2CCN(S(=O)(=O)c3c(Cl)cccc3Cl)CC2)cc1 1.28%
Cc1cc(C)cc(N(CC(=O)Nc2ccccc2C(=O)N2CCOCC2)S(C)(=O)=O)c1 -5.57%
CC#CCC(CC#CC)c1nc2ccccc2c(=O)n1N -1.78%
Cc1ccc(-c2noc(CCC(=O)NC3CCCc4ccccc43)n2)cc1 (stereo unspecified) -3.35%
Cc1ccc(Cn2ccc(NC(=O)c3cc(C4CC4)on3)n2)cc1 1.62%
Cc1ccc(Cn2ccc(NC(=O)c3cc(C)on3)n2)cc1 -2.56%
